According to the supplement of paper PMC12350171:
Structures can show the parent of a compound that is named as a salt. A number with no mark means an inactive call.

Key:
Conditions in all cases: 20 µM
[1] = system: Salmonella enterica typhimurium; experiment: growth AUC normalised to DMSO control (fraction of control); higher = less growth inhibition, active = hit call of the paper
Summary of the method: (§1)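 Pathogens passaged twice anaerobically were inoculated at a starting OD578 of 0.01 into pre-reduced mGAM plates with drug at 20 μM and 1% DMSO, sealed with breathable membranes. Haemophilus parainfluenzae medium was supplemented with hemin and NAD. OD578 was read hourly for 24 h, with three biological replicates. Growth-curve AUC was computed by the trapezoidal rule up to the exponential-to-stationary transition and normalised to DMSO controls on the same plate.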

Shigella flexneri = experiment: as above
Summary of the method: as §1

Vibrio cholerae = experiment: as above
Summary of the method: as §1

[2] = system: Yersinia pseudotuberculosis; experiment: as above
Summary of the method: as §1

P. vulgatus RND KO = experiment: growth AUC normalised to DMSO control (median) (fraction of control); higher = less growth inhibition, active = hit call of the paper
Summary of the method: (§2)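 Anaerobic growth was tracked hourly at OD578 for 24 h in 96-well plates of mGAM seeded at OD578 0.01 with each approved-drug library compound at 20 μM and 1% DMSO. Strains had first been passaged twice overnight without oxygen. Three biological replicates were run. The reported median is the area under the curve, calculated by the trapezoidal rule on curves truncated at entry into stationary phase and normalised to vehicle wells on the same plate.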

P. vulgatus WT = experiment: as above
Summary of the method: as §2

[3] = system: S. enterica typhimurium WT; experiment: as above
Summary of the method: as §2

[4] = system: S. enterica typhimurium tolC KO; experiment: as above
Summary of the method: as §2
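Throughout, for growth AUC normalised to DMSO control (median): active when median AUC fell below 0.1.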

Row | Compound | growth AUC normalised to DMSO control [1] | growth AUC normalised to DMSO control (Shigella flexneri) | growth AUC normalised to DMSO control (Vibrio cholerae) | growth AUC normalised to DMSO control [2] | growth AUC normalised to DMSO control (P. vulgatus RND KO) | growth AUC normalised to DMSO control (P. vulgatus WT) | growth AUC normalised to DMSO control [3] | growth AUC normalised to DMSO control [4]
1 | CN1CCN(C(c2ccccc2)c2ccc(Cl)cc2)CC1 (stereo not given) [Chlorcyclizine hydrochloride] | 1 | 0.993 | 0.927 | 0.984 | 0.987 | 0.963 | 0.992 | 0.958
2 | O=c1[nH]c(=O)n([C@H]2C[C@H](O)[C@@H](CO)O2)cc1I [Idoxuridine] | 0.909 (active) | 0.861 (active) | 0.992 | 0.984 | 1.01 | 1.05 | 0.936 | 0.933
3 | CCOC1O[C@H]([C@@H](COCc2ccccc2)OCc2ccccc2)[C@H](OCc2ccccc2)[C@H]1O (stereo not given in full) [Tribenoside] | 1 | 1.01 | 1 | 0.988 | 0.946 | 0.987 | 1.01 | 0.959
4 | COc1cc(N)c(Cl)cc1C(=O)NC1CCN(Cc2ccccc2)CC1 [Clebopride maleate] | 0.996 | 0.998 | 0.995 | 1 | 0.987 | 0.999 | 0.998 | 1
5 | Nc1ncnc2c1ncn2[C@@H]1O[C@H](CO)[C@@H](O)[C@@H]1O [Vidarabine] | 0.988 | 0.984 | 0.975 | 0.829 | 0.971 | 0.977 | 0.99 | 0.995
6 | Clc1ccc(C(c2ccccc2Cl)C(Cl)Cl)cc1 (stereo not given) [Mitotane] | 1 | 0.999 | 1.07 | 1.02 | 0.97 | 0.94 | 1 | 0.957
7 | Cc1c(Cl)cccc1Nc1ccccc1C(=O)O [Tolfenamic acid] | 1 | 0.961 | 0.901 | 0.963 | 0.802 | 0.803 | 1.02 | 0.992
8 | COc1cc2ncnc(Nc3ccc(F)c(Cl)c3)c2cc1OCCCN1CCOCC1 [Gefitinib] | 1.01 | 1.02 | 1 | 0.983 | 1.07 | 1.07 | 1.01 | 0.928
9 | CN(C)C(=N)NC(=N)N [Metformin hydrochloride] | 1 | 1.01 | 1.02 | 0.983 | 1.01 | 0.996 | 1 | 1
10 | Cc1cccc(C)c1OCC(C)N (stereo not given) [Mexiletine hydrochloride] | 1.01 | 1.05 | 1.05 | 1.01 | 1.03 | 1.05 | 1 | 0.999
11 | COc1ccccc1N1CCN(CCCCNC(=O)c2ccc3ccccc3c2)CC1 | 1.01 | 1.03 | 0.0446 (active) | 0.978 | 1.02 | 1.08 | 0.985 | 0.753
12 | CNCCCN1c2ccccc2CCc2ccccc21 [Desipramine hydrochloride] | 0.974 | 0.946 | 0.957 | 0.986 | 0.947 | 0.976 | 0.964 | 0.925
13 | CC(C)(C)C(=O)OCOC(=O)[C@@H]1N2C(=O)[C@@H](NC(=O)[C@H](N)c3ccccc3)[C@H]2SC1(C)C [Pivampicillin] | 0.97 | 1.01 | 0.987 | 0.818 (active) | 1.01 | 1.02 | 0.993 | 1
14 | CN(C)[C@@H]1C(=O)C(C(N)=O)=C(O)[C@@]2(O)C(=O)C3=C(O)c4c(O)ccc(Cl)c4[C@@H](O)[C@H]3C[C@@H]12 [Demeclocycline hydrochloride] | 0.00255 (active) | 0.0177 (active) | 0.056 (active) | 0.0357 (active) | 0.015 (active) | 0.0137 (active) | 0.00782 (active) | 0.00561 (active)
15 | CCCCOc1ccc(C(=O)CCN2CCCCC2)cc1 [Dyclonine hydrochloride] | 0.985 | 0.963 | 0.913 | 0.979 | 1 | 1.01 | 0.996 | 0.986
16 | Cc1ccc(C(=O)c2ccc(CC(=O)O)n2C)cc1 [Tolmetin sodium salt dihydrate] | 0.984 | 1.04 | 1.05 | 1.01 | 0.983 | 0.985 | 0.999 | 1
17 | CCN(CC)CCOC(=O)C(c1ccccc1)c1ccccc1 [Adiphenine hydrochloride] | 0.974 | 0.99 | 1.01 | 1 | 1.03 | 1.03 | 0.995 | 1
18 | N=C(N=C(N)N)N1CCOCC1 [Moroxidine hydrochloride] | 0.999 | 1 | 0.991 | 0.965 | 1.01 | 1.04 | 1.01 | 0.992

Row | Compound | growth AUC normalised to DMSO control [1] | growth AUC normalised to DMSO control (Shigella flexneri) | growth AUC normalised to DMSO control (Vibrio cholerae) | growth AUC normalised to DMSO control [2] | growth AUC normalised to DMSO control (P. vulgatus RND KO) | growth AUC normalised to DMSO control (P. vulgatus WT) | growth AUC normalised to DMSO control [3] | growth AUC normalised to DMSO control [4]
19 | CN(C)CCN(Cc1ccccc1)c1ccccn1 [Tripelennamine hydrochloride] | 1 | 0.993 | 1.01 | 0.973 | 0.982 | 0.985 | 0.965 | 1
20 | CC1(C)S[C@@H]2[C@H](NC(=O)Cc3ccccc3)C(=O)N2[C@H]1C(=O)O [Benzylpenicillin sodium] | 0.0129 (active) | 0.9 | 0.136 (active) | 0.101 (active) | 0.0105 (active) | 0.00991 (active) | 0.0318 (active) | 0.0065 (active)
21 | COc1cc(C)nc(-n2nc(C)cc2OC)n1 [Epirizole] | 0.997 | 1 | 0.981 | 0.992 | 0.979 | 0.999 | 1 | 1.01
22 | COc1ccc(C(=O)c2ccccc2O)c(O)c1 [Dioxybenzone] | 0.977 | 0.983 | 0.909 | 0.982 | 0.981 | 1.01 | 0.993 | 0.951
23 | Nc1nnc(-c2cccc(Cl)c2Cl)c(N)n1 [Lamotrigine] | 0.963 | 0.933 | 1.03 | 1.01 | 0.95 | 0.986 | 0.957 | 0.962
24 | NC(=O)OCC(O)COc1ccc(Cl)cc1 (stereo not given) [Chlorphensin carbamate] | 1.01 | 1.01 | 1.03 | 1.01 | 0.992 | 0.994 | 1.02 | 0.987
25 | NC(=O)c1ncn([C@@H]2O[C@H](CO)[C@@H](O)[C@H]2O)n1 [Ribavirin] | 0.995 | 0.949 | 0.983 | 0.952 | 0.987 | 1 | 0.98 | 0.988
26 | COc1ccc(OC)c(C(O)CNC(=O)CN)c1 (stereo not given) [Midodrine hydrochloride] | 0.992 | 0.99 | 1.02 | 1.02 | 1.02 | 1.02 | 1.02 | 1
27 | O=C1NCN(c2ccccc2)C12CCN(CCCC(c1ccc(F)cc1)c1ccc(F)cc1)CC2 [Fluspirilene] | 1.04 | 1.01 | 1.04 | 1.01 | 1 | 1.01 | 1.02 | 0.988
28 | C#CCN(C)Cc1ccccc1 [Pargyline hydrochloride] | 0.964 | 1.03 | 0.942 | 0.994 | 1.01 | 1 | 1 | 1.01
29 | C1CCC(C(CC2CCCCN2)C2CCCCC2)CC1 (stereo not given) [Perhexiline maleate] | 0.983 | 0.977 | 0.931 | 1.01 | 0.915 | 0.954 | 0.994 | 0.945
30 | COc1ccc(C(=O)NCc2cccnc2)cc1C(=O)NCc1cccnc1 [Picotamide monohydrate] | 0.989 | 0.968 | 0.992 | 0.984 | 1 | 1.01 | 0.995 | 0.998
31 | O=C(O)CNC(=O)C(CS)Cc1ccccc1 (stereo not given) [Thiorphan] | 1.02 | 1.05 | 1.08 | 1.01 | 0.993 | 1 | 0.997 | 0.995
32 | Cc1cnc(NC(=O)C2=C(O)c3ccccc3S(=O)(=O)N2C)s1 [Meloxicam] | 1.01 | 0.953 | 0.837 (active) | 1 | 0.982 | 0.991 | 0.994 | 0.947
33 | CCCc1cc(C(N)=S)ccn1 [Prothionamide] | 1 | 1 | 1.01 | 1 | 0.988 | 0.997 | 0.987 | 0.981
34 | c1ccc2[nH]c(-c3cscn3)nc2c1 [Tiabendazole] | 0.97 | 0.954 | 0.956 | 0.975 | 0.971 | 0.971 | 1 | 0.995
35 | CCOc1ccc2c(c1)C(C)=CC(C)(C)N2 [Ethoxyquin] | 0.998 | 0.95 | 0.958 | 0.986 | 0.971 | 0.972 | 1.01 | 1
